Values joined by “and” are separate entries in the source; they are usually repeats but may differ in a detail not shown here. Equal entries are not always repeated. Results filed as inconclusive are left out. Active and inactive are the calls of the source. Unless noted, calls follow the shape of the dose curve; as a rule, active = well fitted curve in the direction sought with a large enough effect; inconclusive = small, poorly fitted or top-dose-only effect, or another doubt; inactive = no such curve, though single readings can be large; an effect the other way counts as inactive or inconclusive.
Columns and labels:
[1] = qHTS assay for small molecule agonists of the antioxidant response element (ARE) signaling pathway (AID 651741; active = well fitted activation curve with a large enough effect in the signal ratio; the % refers to the signal ratio; also: potency is read from the fitted curve at half-maximal effect; as to activation: % of control where 0% means no effect)
Outline: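 Beta-lactamase reporter expression driven by the antioxidant response element in HepG2 cells was detected by fluorescence with LiveBLAzer B/G FRET substrate (2 h, room temperature) following 16 h compound treatment at 37 C.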

[2] = qHTS assay for small molecule activators of the p53 signaling pathway (AID 651743; active = well fitted activation curve with a large enough effect in the signal ratio, not every such curve was filed as active; the % refers to the signal ratio; also: series mostly up to about 92 µM; % of control where 0% means no effect); settings: HCT-116 p53RE-bla, beta-lactamase FRET ratio, 16 h; activation: stronger effect = higher value
Outline: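 Here HCT-116 cells with an integrated p53-responsive beta-lactamase gene were incubated with compounds (16 hours, 37 C) after a 5-hour plating period; beta-lactamase activity was detected as fluorescence intensity via B/G FRET substrate.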

[3] = qHTS assay for small molecule activators of the nuclear factor-kappa B (NF-kB) signaling pathway (AID 651749; active = well fitted activation curve with a large enough effect in the signal ratio; the % refers to the signal ratio; also: series mostly up to about 77 µM; % of control where 0% means no effect); settings: NF-kB-bla ME-180 cells, beta-lactamase FRET ratio, 16 h; stronger effect = higher value
Outline: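 Beta-lactamase reporter expression, controlled by NF-kB response elements in ME-180 cells, was quantified fluorometrically via FRET disruption; cells at 2,000/well had been incubated with 23 nL test compound for 16 hr.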

[4] = qHTS assay for small molecule disruptors of the mitochondrial membrane potential - 1 hr assay (AID 651754; calls by dose curve; also: % is scaled to controls: 0 for no effect and ±100 for the full control effect; nearly all actives have a fitted effect of over 35% in size)
Outline: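 Read-out: dye fluorescence at 490 nm ex/535 nm em (monomers) and 540 nm ex/590 nm em (aggregates) in HepG2 cells. Compound exposure 1 hr at 37C, followed by 30 min dye loading.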

[5] = qHTS assay for small molecule disruptors of the mitochondrial membrane potential - 5 hr assay (AID 651755; calls by dose curve; also: % is scaled to controls: 0 for no effect and ±100 for the full control effect; nearly all actives have a fitted effect of over 40% in size)
Outline: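 Seed HepG2 overnight, add compound, incubate 5 hr at 37C and 5% CO2, stain 30 min with Mito-MPS, then measure monomer (490/535 nm) and aggregate (540/590 nm) fluorescence.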

[6] = target: Tumor necrosis factor (Homo sapiens) (UniProt P01375); assay: qHTS assay to identify small molecules that stimulate Tumor Necrosis Factor-alpha (TNF-alpha) secretion (AID 651757; active = well fitted curve in the direction sought with a large enough effect in the signal ratio; the % refers to the signal ratio; also: potency is read from the fitted curve at half-maximal effect)
Chain of Tumor necrosis factor (Homo sapiens) (P01375 whole entry, looked up): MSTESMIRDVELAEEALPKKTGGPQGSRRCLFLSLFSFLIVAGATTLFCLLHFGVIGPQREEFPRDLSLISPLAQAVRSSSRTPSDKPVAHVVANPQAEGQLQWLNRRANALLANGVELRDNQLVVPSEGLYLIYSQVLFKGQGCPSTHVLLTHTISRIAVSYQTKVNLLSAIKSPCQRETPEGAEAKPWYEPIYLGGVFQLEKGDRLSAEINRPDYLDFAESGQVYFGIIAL
Outline: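 THP-1 cells, 3000/well; compound 17 hrs, 37 C; add cryptate/XL665 anti-TNF-alpha antibody pair; 3 hr RT; TR-FRET (HTRF) read of secreted TNF-alpha. Quantitative HTS format.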

[7] = qHTS assay for environmental chemicals that activate the Aryl hydrocarbon Receptor (AhR) signaling pathway (AID 651777); settings: 1A2-DRE human hepatoma cells, luciferase, 24 h; activation: stronger effect = higher value; also: % of control where 0% means no effect; nearly all actives have a fitted effect of over 15% in size
Outline: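 Measured luciferase activity, read 30 min after One-Glo addition at room temperature, from human hepatoma cells bearing a dioxin response element–CYP1A2 promoter reporter and exposed to compound for 24 hr at 37 C.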

[8] = target: Peroxisome proliferator-activated receptor alpha (Homo sapiens) (UniProt Q07869); assay: qHTS assay for small molecule agonists of the peroxisome proliferator-activated receptor alpha (PPARalpha) signaling pathway (AID 651778); settings: PathHunter PPARalpha complementation, chemiluminescence, 6 h; stronger effect = higher value; also: % of control where 0% means no effect
Chain of Peroxisome proliferator-activated receptor alpha (Homo sapiens) (Q07869 whole entry, looked up): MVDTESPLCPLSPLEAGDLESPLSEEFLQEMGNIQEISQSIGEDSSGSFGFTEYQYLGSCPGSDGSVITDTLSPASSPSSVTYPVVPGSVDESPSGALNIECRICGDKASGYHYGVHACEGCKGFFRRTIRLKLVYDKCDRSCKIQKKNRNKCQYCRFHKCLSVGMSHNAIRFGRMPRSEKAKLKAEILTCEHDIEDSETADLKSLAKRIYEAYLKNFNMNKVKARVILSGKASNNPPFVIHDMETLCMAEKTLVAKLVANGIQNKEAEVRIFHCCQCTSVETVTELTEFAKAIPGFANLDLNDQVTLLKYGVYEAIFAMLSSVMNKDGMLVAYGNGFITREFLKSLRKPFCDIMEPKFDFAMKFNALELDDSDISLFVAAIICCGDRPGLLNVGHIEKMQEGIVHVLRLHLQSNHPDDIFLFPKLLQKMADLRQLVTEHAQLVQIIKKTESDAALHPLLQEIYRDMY
Outline: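 Cells plated at 2,000/well and held overnight at 37 C, 5% CO2, then compound added by pin tool for 6 hr; after PathHunter detection reagent and 60 min at room temperature, chemiluminescence from enzyme complementation was read.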

[9] = target: Nuclear receptor ROR-gamma (Homo sapiens) (UniProt P51449); assay: qHTS assay for small molecule antagonists of the retinoid-related orphan receptor gamma (ROR-gamma) signaling pathway (AID 651802); also: nearly all actives have a fitted effect of over 60% in size; also: potency is read from the fitted curve at half-maximal effect
Chain of Nuclear receptor ROR-gamma (Homo sapiens) (P51449 whole entry, looked up): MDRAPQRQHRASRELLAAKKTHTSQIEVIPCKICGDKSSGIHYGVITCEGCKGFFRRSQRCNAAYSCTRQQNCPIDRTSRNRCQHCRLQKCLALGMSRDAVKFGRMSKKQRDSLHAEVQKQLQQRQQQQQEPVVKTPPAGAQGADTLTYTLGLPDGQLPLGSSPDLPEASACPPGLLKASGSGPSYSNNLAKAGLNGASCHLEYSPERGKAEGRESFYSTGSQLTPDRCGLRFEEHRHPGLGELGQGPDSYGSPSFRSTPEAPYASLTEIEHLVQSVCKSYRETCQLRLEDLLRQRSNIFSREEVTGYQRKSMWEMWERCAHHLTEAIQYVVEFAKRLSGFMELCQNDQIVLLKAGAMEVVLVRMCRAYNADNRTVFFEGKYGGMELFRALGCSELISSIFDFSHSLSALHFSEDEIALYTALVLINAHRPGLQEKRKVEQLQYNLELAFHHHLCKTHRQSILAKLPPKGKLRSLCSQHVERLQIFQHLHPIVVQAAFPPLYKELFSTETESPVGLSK
Outline: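 Luciferase read-out: ONE-Glo luminescence after 30 min at room temperature, following 16hr doxycycline induction at 37C, 5% CO2 of CHO cells with TET-inducible ROR and RORE-LUC reporter; decreased luminescence = reduced reporter activity.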

[10] = qHTS assay to identify small molecules that stimulate interleukin-8 (IL-8) secretion (AID 651758; active = well fitted activation curve with a large enough effect in the signal ratio; the % refers to the signal ratio; also: potency is read from the fitted curve at half-maximal effect; as to activation: 0% is about no effect)
Outline: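 Quantitative HTS in THP-1 monocytic cells at 2000 cells per well, with 16 hrs compound incubation at 37 C. IL-8 in the medium was then quantified by HTRF immunoassay, read after 1-3 hrs at room temperature.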

CC[C@H]1OC(=O)[C@H](C)[C@@H](O[C@H]2C[C@@](C)(OC)[C@@H](O)[C@H](C)O2)[C@H](C)[C@@H](O[C@@H]2O[C@H](C)C[C@H](N(C)C)[C@H]2O)[C@](C)(O)C[C@@H](C)CN(C)[C@H](C)[C@@H](O)[C@]1(C)O
inactive: Potency [1] | activation [2] -5.82% | activation [3] -0.197% | Potency [4] | Potency [5] | Potency [6] | activation [7] 0.789% | max response [8] -5.78% | Potency [9]

CCCCCCCCCCCCCCCCCC(=O)OC[C@@H](O)[C@H]1OC[C@H](O)[C@H]1O
inactive: Potency [1] | activation [2] -1.65% | activation [3] -0.074% | activation [7] 0.366% | max response [8] 12.5%

c1ccc2ccccc2c1
inactive: Potency [1] | activation [2] -7.12% and -1.33% | activation [3] 0.258% and -0.756% | Potency [6] | activation [7] 0.0968% and 0.369% | max response [8] -3.91% and 0.0956% | Potency [9]

NCCO/C=C/[C@H](N)C(=O)O
inactive: Potency [1] | activation [2] 7.75% | activation [3] -5.26% | activation [7] 1.28% | max response [8] 2.79%

CC1=CC(=O)NS(=O)(=O)O1
inactive: Potency [1] | activation [3] -0.0661% and 0.935% | Potency [4] | Potency [5] | Potency [6] | activation [7] -1.78% and 1.57% | max response [8] -1.04% and -0.299% | Potency [9]

C=CC(C)(O)CC/C=C(\C)CCC=C(C)C (centres undefined)
inactive: activation [2] -1.4% | activation [3] 0.695% | activation [7] 0.207% | max response [8] -0.214%

O=C(OCc1ccccc1)c1ccc(O)cc1
inactive: activation [2] -6.7% | activation [7] 0.611% | max response [8] -0.0988%

CO
inactive: activation [2] -0.522% | activation [3] -0.694% | Potency [6] | activation [7] -0.288% | max response [8] -6.03% | Potency [9]

NC(N)=O
inactive: activation [3] 1.05% | Potency [4] | Potency [5] | Potency [6] | max response [8] -1.08% | Potency [9]

OCC(O)CO
inactive: activation [2] -2.04% and 0.703% | activation [3] 0.141% and 0.577% | Potency [4] | Potency [5] | Potency [6] | activation [7] -0.636% and 0.226% | max response [8] -3.36% and -0.557% | Potency [9]

CC/C=C\C/C=C\C/C=C\CCCCCCCC(=O)O
active: Potency [1] 42.2 µM
inactive: Potency [4] | Potency [5] | Potency [6] | activation [7] 0.211% | max response [8] 20% | Potency [9]

CN(CCO)CC(O)Cn1cnc2c1c(=O)n(C)c(=O)n2C (centres undefined) (tested in a mixture with another compound)
inactive: Potency [1] | activation [3] 1.88% | activation [7] -0.921% | max response [8] -0.0909%

OC[C@H]1O[C@@H]2O[C@H]3[C@H](O)[C@@H](O)[C@@H](O[C@H]4[C@H](O)[C@@H](O)[C@@H](O[C@H]5[C@H](O)[C@@H](O)[C@@H](O[C@H]6[C@H](O)[C@@H](O)[C@@H](O[C@H]7[C@H](O)[C@@H](O)[C@@H](O[C@H]1[C@H](O)[C@H]2O)O[C@@H]7CO)O[C@@H]6CO)O[C@@H]5CO)O[C@@H]4CO)O[C@@H]3CO
inactive: Potency [1] | Potency [4] | Potency [5] | Potency [6] | Potency [10] | activation [7] 1.89% and -0.569% | max response [8] -0.429% and -5.48% | Potency [9]

O.O.O.O.O.O.O.O=S(=O)([O-])[O-].[Co+2]
inactive: Potency [4] | Potency [5] | activation [7] -0.475% | max response [8] -1.84%

CC(C)O
inactive: activation [3] -0.863% | Potency [4] | Potency [5] | Potency [6] | Potency [10] | activation [7] 2.92% | max response [8] -0.168% | Potency [9]

N[C@@H](Cc1cc(I)c(Oc2ccc(O)c(I)c2)c(I)c1)C(=O)O
inactive: activation [2] 5% | max response [8] -3.23%

CC(C)[C@@H]1CC[C@@H](C)C[C@H]1O
inactive: Potency [1] | activation [3] 0.809% | activation [7] -0.378% | max response [8] -1.09%

NCCN
inactive: activation [2] 3.88% | activation [3] -0.458% | Potency [4] | Potency [5] | Potency [6] | activation [7] -1.15% | max response [8] -6.55% | Potency [9]

CC(C)CCCCCCc1ccc(O)cc1
inactive: activation [2] 2.32% | activation [7] 0.323%

O=P(O)(O)O
inactive: Potency [1] | activation [3] -0.144% | Potency [4] | Potency [5] | Potency [6] | activation [7] -1.09% | max response [8] -4.49% | Potency [9]

C/C=C/C=C/C(=O)O
inactive: Potency [6] | Potency [10] | activation [7] 0.214% | max response [8] 0.184% | Potency [9]

[O-][N+](=Nc1ccccc1)c1ccccc1
inactive: activation [2] 1.25% | activation [3] 0.0708% | Potency [4] | Potency [5] | Potency [6] | max response [8] 10.8%

C=C1C(CCl)(CCl)C2(Cl)C(Cl)C(Cl)C1(Cl)C2(Cl)Cl (centres undefined)
inactive: activation [3] 0.534% | activation [7] 1.11% | max response [8] 19%
active: Potency [1] 37.6 µM | Potency [10] 66.8 µM

Cc1ccc(S(=O)(=O)O)cc1C
inactive: activation [2] -1.09% | Potency [4] | Potency [5] | Potency [6] | Potency [10] | activation [7] -1.47% | max response [8] -6.39%

OCc1ccccc1
inactive: activation [3] 0.143% | Potency [4] | Potency [5] | Potency [6] | Potency [10] | activation [7] 0.173% | max response [8] 2.92% | Potency [9]

Cc1ccc(S(=O)(=O)NCl)cc1
inactive: Potency [1] | activation [2] -0.574% | activation [7] -2.28% | max response [8] -0.128%

CCOC(C)OCC
inactive: activation [3] 0.0884% | Potency [6] | activation [7] -0.455% | max response [8] -1.13% | Potency [9]

CCCCC(CC)COS(=O)(=O)O (centres undefined)
inactive: activation [3] -1.03% | activation [7] -1.44% | max response [8] -1.27%

OC[C@H]1O[C@@](CO)(O[C@H]2O[C@H](CO)[C@@H](O)[C@H](O)[C@H]2O)[C@@H](O)[C@@H]1O
inactive: activation [3] -1.26% | activation [7] 1.69% | max response [8] 0.569%

CCCCC
inactive: activation [2] 2.34% | activation [3] -0.668% | Potency [4] | Potency [5] | Potency [6] | max response [8] -0.71% | Potency [9]

C[C@H]1O[C@@H](O[C@H]2[C@@H](O)C[C@H](O[C@H]3[C@@H](O)C[C@H](O[C@H]4CC[C@@]5(C)[C@H](CC[C@@H]6[C@@H]5C[C@@H](O)[C@]5(C)[C@@H](C7=CC(=O)OC7)CC[C@]65O)C4)O[C@@H]3C)O[C@@H]2C)C[C@H](O)[C@@H]1O
inactive: activation [3] -3.56% and -2.4% | activation [7] 2.26% and 1.31% | max response [8] 3.82% and -3.75%
active: Potency [6] 0.376 µM | Potency [9] 9.44 µM

Source: PubChem BioAssay (NCATS)
